Inconclusive results are not listed. Calls of active or inactive are those of the source. The calls were made as follows, unless noted: active = hit-call score of the fitted dose curve at least 0.9, where 1 is the maximum; inactive = score below 0.9.
Key:
[1] = target: human Retinoid X Receptor beta (RXRb), RXRB (gene 6257) (UniProt P28702); assay: ATG_RXRb_TRANS: Attagene TRANS-FACTORIAL HepG2 Assay for human Retinoid X Receptor beta (RXRb) (AID 2283013; active = hit-call score of the fitted dose curve at least 0.9, where 1 is the maximum)
Chain of human Retinoid X Receptor beta (RXRb), RXRB (gene 6257) (P28702 whole entry, looked up, the tested form may be a part): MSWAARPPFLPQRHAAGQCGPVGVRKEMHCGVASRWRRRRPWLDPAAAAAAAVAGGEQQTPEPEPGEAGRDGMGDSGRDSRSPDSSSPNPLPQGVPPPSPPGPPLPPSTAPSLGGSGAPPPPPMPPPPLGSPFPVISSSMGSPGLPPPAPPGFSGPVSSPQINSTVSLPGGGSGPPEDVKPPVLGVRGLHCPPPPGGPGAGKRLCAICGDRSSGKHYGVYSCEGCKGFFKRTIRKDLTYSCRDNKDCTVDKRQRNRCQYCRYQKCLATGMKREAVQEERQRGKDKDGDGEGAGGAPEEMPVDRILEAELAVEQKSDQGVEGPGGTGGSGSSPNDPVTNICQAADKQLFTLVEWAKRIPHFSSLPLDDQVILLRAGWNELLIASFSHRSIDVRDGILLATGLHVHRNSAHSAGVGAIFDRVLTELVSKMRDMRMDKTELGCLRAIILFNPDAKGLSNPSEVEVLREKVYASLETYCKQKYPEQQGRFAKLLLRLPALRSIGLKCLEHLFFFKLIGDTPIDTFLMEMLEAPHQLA
Summary of the method: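 HepG2 cells were transiently transfected with multiplexed GAL4-UAS reporters and a chimeric RXRb-Gal4 construct, then exposed for 24 h. Reporter mRNA was quantified by RT-PCR, FAM labeling, HpaI digestion and capillary electrophoresis; gain of signal was scored against DMSO.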

[2] = read-out: E-selectin (Homo sapiens) (UniProt P16581); assay: BSK_3C_Eselectin: BioMAP Diversity Plus: 3C Assay for Eselectin Biomarker Activity (AID 2283015); details: primary human endothelial cells (HUVEC); actives raise or lower the signal
Summary of the method: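 Primary human umbilical vein endothelial cells (3C system) were dosed with chemical and cell-surface E-selectin measured by ELISA 24 h later. Bidirectional curve fitting used DMSO as negative control and baseline.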

[3] = read-out: Interleukin-1 alpha (IL1a), IL1A (gene 3552); assay: BSK_BE3C_IL1a: BioMAP Diversity Plus: BE3C Assay for Interleukin-1 alpha (IL1a) Biomarker Activity (AID 2283016); details: primary human bronchial epithelial cells; actives raise or lower the signal
Summary of the method: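 Human primary bronchial epithelial cells, 24 h chemical exposure; IL-1a quantified by ELISA, fitted bidirectionally against DMSO. Cytotoxicity assessed in parallel by SRB total-protein staining at the time of measurement.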

[4] = read-out: Monocyte Chemoattractant Protein-1 (MCP1), CCL2 (gene 6347); assay: BSK_3C_MCP1: BioMAP Diversity Plus: 3C Assay for Monocyte Chemoattractant Protein-1 (MCP1) Biomarker Activity (AID 2283017); details: primary human endothelial cells (HUVEC); actives raise or lower the signal
Summary of the method: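 Primary human umbilical vein endothelial cells (3C system) were exposed to test chemical for 24 h, after which MCP-1 was quantified by ELISA. Activity was fitted bidirectionally against DMSO as negative control and baseline.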

[5] = read-out: Monocyte Chemoattractant Protein-1 (MCP1), CCL2 (gene 6347); assay: BSK_4H_MCP1: BioMAP Diversity Plus: 4H Assay for Monocyte Chemoattractant Protein-1 (MCP1) Biomarker Activity (AID 2283018); details: primary human endothelial cells (HUVEC); actives raise or lower the signal
Summary of the method: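 Human umbilical vein endothelial cells (4H system) exposed to chemicals for 24 h in 96-well format. MCP-1 measured by ELISA; bidirectional fitting against DMSO, with SRB total-protein staining in parallel cultures for cytotoxicity.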

[6] = read-out: Human Leukocyte Antigen - DR isotype (HLADR), HLA-DRA (gene 3122); assay: BSK_3C_HLADR: BioMAP Diversity Plus: 3C Assay for Human Leukocyte Antigen - DR isotype (HLADR) Biomarker Activity (AID 2283019); details: primary human endothelial cells (HUVEC); actives raise or lower the signal
Summary of the method: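 Primary human umbilical vein endothelial cells (3C system) were dosed with compound and cell-surface HLA-DR was quantified by ELISA at 24 h. Activity was fitted bidirectionally against DMSO as negative control and baseline.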

[7] = read-out: Interleukin-8 (IL8), CXCL8 (gene 3576); assay: BSK_3C_IL8: BioMAP Diversity Plus: 3C Assay for Interleukin-8 (IL8) Biomarker Activity (AID 2283020); details: primary human endothelial cells (HUVEC); actives raise or lower the signal
Summary of the method: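 Primary human umbilical vein endothelial cells were dosed for 24 h. IL-8 was quantified by ELISA and fitted bidirectionally against DMSO. Cytotoxicity was assessed in parallel cultures by SRB staining at 560 nm.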

[8] = read-out: Monokine induced gamma interferon (MIG), CXCL9 (gene 4283); assay: BSK_3C_MIG: BioMAP Diversity Plus: 3C Assay for Monokine induced gamma interferon (MIG) Biomarker Activity (AID 2283021); details: primary human endothelial cells (HUVEC); actives raise or lower the signal
Summary of the method: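 HUVEC primary endothelial cultures dosed with chemical; MIG quantified by ELISA at 24 h. Data fitted bidirectionally against DMSO control, with parallel SRB total-protein staining for cytotoxicity.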

[9] = BSK_3C_SRB: Viability Assessment in the BioMAP Diversity Plus: 3C Assay (AID 2283023); details: primary human endothelial cells (HUVEC);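 also: fitted both ways against DMSO so a hit may be signal rise or drop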
Summary of the method: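 Primary human umbilical vein endothelial cells in the 3C system were read 24 h after compound dosing. Total protein was stained with 0.1% sulforhodamine B after 10% TCA fixation and read at 560 nm, with bidirectional fitting against DMSO as baseline.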

[10] = read-out: Matrix Metallopeptidase 1 (MMP1), MMP1 (gene 4312); assay: BSK_BE3C_MMP1: BioMAP Diversity Plus: BE3C Assay for Matrix Metallopeptidase 1 (MMP1) Biomarker Activity (AID 2283024); details: primary human bronchial epithelial cells; actives raise or lower the signal
Summary of the method: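 Human primary bronchial epithelial cells (BE3C system) dosed for 24 h; MMP-1 quantified by ELISA. Bidirectional fit against DMSO; cytotoxicity tracked in parallel cultures by SRB total-protein staining.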

[11] = BSK_3C_Vis: BioMAP Diversity Plus: 3C Assay for Morphology Visualization (AID 2283025); details: primary human endothelial cells (HUVEC);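 also: fitted both ways so gain or loss versus DMSO counts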
Summary of the method: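 Human umbilical vein endothelial cell morphology was inspected by light microscopy 24 h after chemical dosing; scored bidirectionally relative to DMSO.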

[12] = read-out: Pselectin, SELP (gene 6403); assay: BSK_4H_Pselectin: BioMAP Diversity Plus: 4H Assay for Pselectin Biomarker Activity (AID 2283026); details: primary human endothelial cells (HUVEC); actives raise or lower the signal
Summary of the method: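 Primary human umbilical vein endothelial cells were treated 24 h, and cell-surface P-selectin was then quantified by ELISA. Bidirectional fit versus DMSO; cytotoxicity checked in parallel cultures by SRB total-protein staining.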

[13] = BSK_4H_SRB: Viability Assessment in the BioMAP Diversity Plus: 4H Assay (AID 2283027); details: primary human endothelial cells (HUVEC);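 also: cells exposed to compound for 24 h before staining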;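 as to AC50: curves fitted both ways versus DMSO so AC50 may be loss or gain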
Summary of the method: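 Human umbilical vein endothelial cells were dosed with chemical and, after 24 h, fixed with 10% TCA, stained with 0.1% sulforhodamine B, and read at 560 nm to give total protein as a cytotoxicity measure. Bidirectional fitting relative to DMSO control.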

[14] = BSK_BE3C_SRB: Viability Assessment in the BioMAP Diversity Plus: BE3C Assay (AID 2283028); details: primary human bronchial epithelial cells
Summary of the method: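 Human primary bronchial epithelial cells were exposed to test chemicals for 24 h. Total protein in parallel cultures was then measured by staining with 0.1% sulforhodamine B after 10% TCA fixation, with absorbance read at 560 nm. Activity was fitted bidirectionally against DMSO.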

[15] = read-out: Thrombomodulin, THBD (gene 7056); assay: BSK_3C_Thrombomodulin: BioMAP Diversity Plus: 3C Assay for Thrombomodulin Biomarker Activity (AID 2283029); details: primary human endothelial cells (HUVEC); actives raise or lower the signal
Summary of the method: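 Human umbilical vein endothelial cells were exposed to chemicals for 24 h; cell-surface thrombomodulin quantified by ELISA, with bidirectional fitting against DMSO baseline.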

[16] = target: Retinoic acid receptor RXR-alpha (Homo sapiens) (UniProt P19793); assay: ATG_RXRa_TRANS: Attagene TRANS-FACTORIAL HepG2 Assay for human Retinoid X Receptor alpha (RXRa) (AID 2283012; active = hit-call score of the fitted dose curve at least 0.9, where 1 is the maximum)
Chain of Retinoic acid receptor RXR-alpha (Homo sapiens) (P19793 whole entry, looked up, the tested form may be a part): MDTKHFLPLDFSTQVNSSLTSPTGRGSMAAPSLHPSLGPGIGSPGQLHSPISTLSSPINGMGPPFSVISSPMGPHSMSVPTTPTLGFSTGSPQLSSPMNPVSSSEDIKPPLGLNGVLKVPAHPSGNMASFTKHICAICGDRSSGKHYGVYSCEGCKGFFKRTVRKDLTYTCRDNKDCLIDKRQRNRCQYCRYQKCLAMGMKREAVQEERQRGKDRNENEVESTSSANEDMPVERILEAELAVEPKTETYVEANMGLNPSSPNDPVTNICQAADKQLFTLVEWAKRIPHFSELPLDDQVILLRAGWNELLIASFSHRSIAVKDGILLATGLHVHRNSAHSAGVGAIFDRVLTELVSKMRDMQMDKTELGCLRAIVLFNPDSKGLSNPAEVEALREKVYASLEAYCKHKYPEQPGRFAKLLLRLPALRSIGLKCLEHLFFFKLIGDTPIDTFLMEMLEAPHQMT
Summary of the method: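 HepG2 cells transiently transfected with GAL4-UAS reporter units and chimeric RXRa-Gal4 protein, treated 24 h. Reporter mRNA measured by RT-PCR, fluorescent labelling, HpaI digestion and capillary electrophoresis. Induction fitted against DMSO.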

[17] = target: human Vitamin D Receptor (VDR), VDR (gene 7421) (UniProt P11473); assay: ATG_VDR_TRANS: Attagene TRANS-FACTORIAL HepG2 Assay for human Vitamin D Receptor (VDR) (AID 2283022; active = hit-call score of the fitted dose curve at least 0.9, where 1 is the maximum)
Chain of human Vitamin D Receptor (VDR), VDR (gene 7421) (P11473 whole entry, looked up, the tested form may be a part): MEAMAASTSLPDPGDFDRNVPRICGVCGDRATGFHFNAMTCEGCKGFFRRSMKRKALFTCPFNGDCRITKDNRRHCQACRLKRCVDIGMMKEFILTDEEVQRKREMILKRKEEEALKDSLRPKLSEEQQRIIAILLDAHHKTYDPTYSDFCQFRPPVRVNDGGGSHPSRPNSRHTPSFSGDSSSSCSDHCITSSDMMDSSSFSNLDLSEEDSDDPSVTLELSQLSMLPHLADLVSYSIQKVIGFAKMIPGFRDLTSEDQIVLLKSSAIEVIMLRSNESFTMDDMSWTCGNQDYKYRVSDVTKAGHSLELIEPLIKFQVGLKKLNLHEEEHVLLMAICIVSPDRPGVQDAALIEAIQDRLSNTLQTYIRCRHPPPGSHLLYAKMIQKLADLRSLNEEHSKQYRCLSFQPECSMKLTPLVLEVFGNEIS
Summary of the method: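 HepG2 cells were transiently transfected with multiple GAL4-UAS reporter units, so signal reflects exogenous chimeric receptor-Gal4 activity. After 24 h compound exposure, reporter mRNA was measured by RT-PCR, fluorescent labelling and capillary electrophoresis, fitted for gain of signal versus DMSO.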

[18] = target: human RAR-related Orphan Receptor gamma (RORg), RORC (gene 6097) (UniProt P51449); assay: ATG_RORg_TRANS: Attagene TRANS-FACTORIAL HepG2 Assay for human RAR-related Orphan Receptor gamma (RORg) (AID 2283011; active = hit-call score of the fitted dose curve at least 0.9, where 1 is the maximum)
Chain of human RAR-related Orphan Receptor gamma (RORg), RORC (gene 6097) (P51449 whole entry, looked up, the tested form may be a part): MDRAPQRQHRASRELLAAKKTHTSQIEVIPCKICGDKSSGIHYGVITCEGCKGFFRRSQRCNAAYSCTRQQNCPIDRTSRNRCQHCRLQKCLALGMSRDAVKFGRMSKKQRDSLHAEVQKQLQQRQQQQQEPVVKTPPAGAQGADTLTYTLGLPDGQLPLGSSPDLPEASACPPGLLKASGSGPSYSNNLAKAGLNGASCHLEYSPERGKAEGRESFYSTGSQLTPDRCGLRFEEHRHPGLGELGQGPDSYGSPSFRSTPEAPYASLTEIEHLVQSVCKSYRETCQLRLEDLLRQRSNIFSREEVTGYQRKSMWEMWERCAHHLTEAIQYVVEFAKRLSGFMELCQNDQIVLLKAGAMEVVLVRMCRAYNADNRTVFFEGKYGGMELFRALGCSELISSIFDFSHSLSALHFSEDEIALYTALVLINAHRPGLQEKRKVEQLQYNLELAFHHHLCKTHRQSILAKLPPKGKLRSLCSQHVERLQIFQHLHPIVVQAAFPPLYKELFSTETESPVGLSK
Summary of the method: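 Readout: reporter transcript induction (RT-PCR, fluorescent primer extension, capillary electrophoresis) after 24 h compound exposure of transiently transfected HepG2 cells carrying a RORg-Gal4 chimera and GAL4-UAS reporters; DMSO served as baseline, with increasing signal fitted.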

[19] = target: human Thyroid Receptor alpha (THRa1), THRA (gene 7067) (UniProt P10827); assay: ATG_THRa1_TRANS: Attagene TRANS-FACTORIAL HepG2 Assay for human Thyroid Receptor alpha (THRa1) (AID 2283014; active = hit-call score of the fitted dose curve at least 0.9, where 1 is the maximum)
Chain of human Thyroid Receptor alpha (THRa1), THRA (gene 7067) (P10827 whole entry, looked up, the tested form may be a part): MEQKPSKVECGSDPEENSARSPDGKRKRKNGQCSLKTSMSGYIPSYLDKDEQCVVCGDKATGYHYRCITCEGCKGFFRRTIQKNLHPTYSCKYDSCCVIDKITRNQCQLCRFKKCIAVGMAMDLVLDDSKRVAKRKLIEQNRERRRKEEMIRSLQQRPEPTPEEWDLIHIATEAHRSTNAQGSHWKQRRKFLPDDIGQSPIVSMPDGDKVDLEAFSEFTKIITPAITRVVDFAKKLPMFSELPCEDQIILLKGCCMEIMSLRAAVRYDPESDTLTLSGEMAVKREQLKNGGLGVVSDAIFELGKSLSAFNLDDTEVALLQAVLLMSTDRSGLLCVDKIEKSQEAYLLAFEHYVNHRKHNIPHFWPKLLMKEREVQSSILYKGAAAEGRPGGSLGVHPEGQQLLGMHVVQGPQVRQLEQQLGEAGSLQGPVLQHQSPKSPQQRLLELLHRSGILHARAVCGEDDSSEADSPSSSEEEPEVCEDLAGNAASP
Summary of the method: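 HepG2 cells transiently transfected with multiplexed GAL4-UAS reporter units for exogenous chimeric THRa1-Gal4; reporter mRNA measured 24 h after dosing by RT-PCR, 6-FAM labelling, HpaI digestion and capillary electrophoresis. Gain-of-signal fitted versus DMSO baseline.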

Measured: AC50

Chain of E-selectin (Homo sapiens) (P16581 whole entry, looked up): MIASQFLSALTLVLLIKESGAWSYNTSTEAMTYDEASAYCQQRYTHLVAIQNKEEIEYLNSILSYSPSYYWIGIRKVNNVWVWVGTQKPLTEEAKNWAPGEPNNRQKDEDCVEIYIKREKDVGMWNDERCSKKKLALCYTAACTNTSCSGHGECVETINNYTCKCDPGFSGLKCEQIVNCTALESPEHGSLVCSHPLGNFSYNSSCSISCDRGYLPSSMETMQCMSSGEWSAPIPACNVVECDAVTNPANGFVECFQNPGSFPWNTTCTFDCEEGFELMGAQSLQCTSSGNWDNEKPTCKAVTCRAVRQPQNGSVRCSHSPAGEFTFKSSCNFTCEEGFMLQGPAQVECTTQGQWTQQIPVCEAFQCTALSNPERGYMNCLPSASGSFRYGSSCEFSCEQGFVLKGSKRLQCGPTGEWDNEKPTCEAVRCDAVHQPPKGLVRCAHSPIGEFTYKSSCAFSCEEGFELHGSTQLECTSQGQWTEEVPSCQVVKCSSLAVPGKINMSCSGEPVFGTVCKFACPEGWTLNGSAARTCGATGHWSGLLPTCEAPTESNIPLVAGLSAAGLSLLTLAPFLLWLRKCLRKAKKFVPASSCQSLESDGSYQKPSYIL

O=C(O)C(F)(F)C(F)(F)C(F)(F)C(F)(F)C(F)(F)F
not listed: [16] | [17] | [18] | [19]
inactive: all other assays above

ClC1=C(Cl)[C@]2(Cl)[C@@H]3[C@@H](Cl)[C@H]4O[C@H]4[C@@H]3C1(Cl)C2(Cl)Cl
active: [6] 11.5 µM | [9] 11.9 µM
not listed: [11] | [15] | [18] | [19]
inactive: all other assays above

C1CC2OC2CC1C1CO1 (centres undefined)
not listed: [1] | [11] | [15] | [16] | [19]
inactive: all other assays above

Cc1cccc(C)c1N
not listed: [1] | [11] | [15] | [16] | [17] | [18] | [19]
inactive: all other assays above

CN(C)c1nc(=O)n(C2CCCCC2)c(=O)n1C
not listed: [11] | [15] | [17] | [18] | [19]
inactive: all other assays above

Oc1ccc(Cl)cc1Cl
not listed: [1] | [11] | [16] | [17] | [18]
inactive: all other assays above

CC(c1ccc(O)cc1)(c1ccc(O)cc1)c1ccc(O)cc1
active: [3] 6.69 µM | [4] 31.1 µM | [5] 18.9 µM | [6] 28.5 µM | [17] 17.7 µM | [9] 28 µM | [12] 31.9 µM | [13] 20 µM
inactive: [16] | [2] | [7] | [8] | [10] | [14] | [15]

Source: PubChem BioAssay (EPA / NIEHS)
